Compound activity (PubChem)
A selection: hits, their analogues and other compounds. The true share with any hit is near 21%.
Pf growth 48h: inhibits P. falciparum growth in the first generation, 48 h. P. falciparum luciferase growth in erythrocytes, 48 h. Potency, µM (doses to about 28.7 µM), inactives show top-dose activity change, negative = inhibition, usual class: inhibitors. actives 5.9% (n = 310,000); also: potency is read from the fitted curve at half-maximal effect; % is scaled to controls: 0 for no effect and ±100 for the full control effect
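Firefly luciferase activity from engineered P. falciparum reports growth; inhibitors lower the luminescent signal. Cultures contained 2% hematocrit erythrocytes at 0.1% final parasitemia.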
Shiga toxin inh: Shiga toxin inhibition; Vero cells, Shiga toxin protein synthesis inhibition reporter; inhibition, % at 38.7 µM; actives 9.2% (n = 290,000); AID 2315; in the data active = inhibition mostly above about 28%, no sharp cut-off; inactive = mostly below about 43%; also: 0% is about no effect
Pf growth 96h: P. falciparum growth inhibition at 96 hour, primary screen for plastid delayed-death inhibitors; Potency, µM (top dose mostly 28.7 µM), for inactives: at the highest dose activity change, negative = inhibition, most hits filed as inhibitors; actives 6.9% (n = 320,000); AID 504834; P. falciparum luciferase reporter growth, 96 h; also: potency is read from the fitted curve at half-maximal effect; % is scaled to controls: 0 for no effect and ±100 for the full control effect
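Luminescence readout: decreased luciferase signal marks inhibited growth of reporter-expressing P. falciparum in infected red cells (2% hematocrit, 0.05% parasitemia final), exposed to compound two generations (96 h, 37 C, 5% CO2).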
CHX counter: affects cycloheximide protein synthesis inhibition readout, counter-screen | actives 12% (n = 300,000) | cell reporter, cycloheximide protein synthesis inhibition counterscreen | max response, %; in the data active = max response mostly above about 13%, no sharp cut-off; inactive = mostly below about 14%; also: read at 38.3 µM for the half of the compounds with a filed dose; 0% is about no effect
* = called active by the depositor; ? = inconclusive; / = no result given; + = active, no number; [ ] = dose if it differs, or a comment. Unless noted, calls follow the shape of the dose curve; as a rule, active = well fitted inhibition curve with a large enough effect; inconclusive = small, poorly fitted or top-dose-only effect, or another doubt; inactive = no such curve, though single readings can be large or run the other way.

SMILES	Pf growth 48h	Shiga toxin inh	Pf growth 96h	CHX counter
O=C(Cn1cccc1C(=O)c1ccccc1)NCc1ccc2c(c1)OCO2	?	52.5*	96.8%	29.3*
Cc1ccccc1CN(C)C(=O)CNC(=O)c1ccc2ccccc2c1	-37.1%	9.4	-8.6%	-2.6
O=C(O)c1ccccc1C(=O)Nc1ccc(Oc2cccc3ccccc23)cc1	0.8%	-25.7	5.8%	-11.9
CCOC(=O)c1c(NC(=S)N2CCN(C)CC2)sc2c1CCN(C(=O)OCC)C2	13.1µM*	-15.8	11.7µM*	-5.1
CN1C(=O)C(CC(=O)Nc2ccc(F)cc2)N(Cc2cccs2)C1=S (stereo not drawn)	?	-4.9	?	-1.2
COc1cc(N=Nc2ccc3ccccc3c2)ccc1O	164.5%	/	122.2%	46.8*
CCOCCCn1c(SCC(=O)Nc2ccccc2)nc2ccccc2c1=O	?	3.4	-20.2%	2.0
COCCn1c(-c2cccc([N+](=O)[O-])c2)nc2c1c(=O)[nH]c(=O)n2Cc1ccccc1	?	-6.4	11.7µM*	1.0
Nc1ncnc(Nc2ccccc2C(F)(F)F)n1	11.1%	-2.3	/	1.3
CN1CCN(S(=O)(=O)c2cccc(C(=O)Nc3cc(C(F)(F)F)ccc3N3CCCC3)c2)CC1	-16.2%	/	?	/
CCC(C)OC(=O)c1c(N)n(Cc2cccs2)c2nc3ccccc3nc12 (stereo not drawn)	0.0%	30.9	/	3.7
COc1cccc(N2CC(C(=O)Nc3nnc(SCCN4CCOCC4)s3)CC2=O)c1 (stereo not drawn)	?	-5.3	-32.6%	-1.8
CC1C(=O)N2CCCc3cc(S(=O)(=O)N(C)CCC#N)cc1c32 (stereo not drawn)	-8.5%	-2.2	33.5%	-4.3
C=CCN1C(=NC(=O)COc2ccc(Cl)cc2)SC2CS(=O)(=O)CC21 (stereo not drawn)	6.1%	-3.3	0.4%	-2.7
FC(F)(Cl)c1nnc2ccc(Sc3ccccn3)nn12	?	-7.3	38.6%	6.9
CCN(c1ccccc1)S(=O)(=O)c1c(-c2ccc(C)cc2)csc1C(=O)OC	/	17.3	/	14.4
CCOC(=O)C/C(=N\Nc1ncnc2ccccc12)c1ccccc1	34.7%	86.7*	136.5%	35.2*
Clc1ccc(/C=N/N2CCCCC2)cc1	-8.4%	33.6*	-7.6%	28.6*
CC(C)N(Cc1nc(-c2ccc(Cl)cc2)no1)Cc1nccn1C	?	5.8	?	10.4
COc1ccc(N2CCN(C(=O)c3cc(S(=O)(=O)N4CCCCCC4)ccc3OC)CC2)cc1	11.7µM*	/	?	/
O=C(ONC1=NCCCCC1)c1c(F)cccc1F	13.1µM*	-3.1	-49.9%	18.2*
CCOc1c(Cl)cc(CNC(C)C(O)c2ccccc2)cc1OC (stereo not drawn)	1.47µM*	-5.4	21.8%	0.8
O=c1c2ccccc2oc2ccc(Oc3ccccc3)cc12	109.0%	42.0*	77.6%	40.9*
CCc1ccc(-c2ccc(SCc3ccccn3)nn2)cc1	103.6%	102.9*	-33.3%	41.0*
Oc1cccc2ccc(N3CCOCC3)nc12	33.8%	27.9	18.8%	24.5*
SMILES	Pf growth 48h	Shiga toxin inh	Pf growth 96h	CHX counter
CC1CCc2nc3ccccc3c(C(=O)OCC(=O)N3CCc4ccccc43)c2C1 (stereo not drawn)	8.28µM*	7.3	?	3.0
CCOc1c(Cl)cc(CNc2ccc(S(N)(=O)=O)cc2)cc1OC	13.9%	11.2	-55.4%	4.5
CCN(CC)Cc1ccccc1CNC(=O)c1cccc(S(=O)(=O)Nc2ccc3c(c2)OCO3)c1	9.28µM*	/	?	/
CSCC[C@H](N)C(=O)N1CCC(C(=O)N[C@H](C(=O)NCc2ccccc2F)C(C)C)CC1	33.1%	-1.8	1.6%	-2.4
C/C=C\C(=O)N(CC)c1ccccc1C	-12.0%[12.8 µM]	/	4.3%[12.8 µM]	/
Cc1nc(C)c(C(=O)N2CCCC(CCC(=O)NCc3ccc(F)c(F)c3)C2)s1 (stereo not drawn)	-3.7%	14.7	9.28µM*	2.8
O=C(Nc1ccccc1[N+](=O)[O-])c1cncc(Br)c1	30.6%	45.8	66.2%	27.6*
COc1ccc(Nc2nc(C)cc(C)c2C#N)cc1OC	/	-4.2	?	-1.8
COc1ccc(-c2csc(N3CCSCC3)n2)cc1	103.8%	95.1*	184.3%	55.6*
O=C(COc1ccccc1)N1CCN(C(=O)c2ccccc2F)CC1	-9.0%	-14.2	-4.7%	-0.7
CC1CCN(CCOCCOc2ccc(Cl)cc2Br)CC1	?	-32.7	6.57µM*	-3.8
Cc1cc(C)n(-c2nc3ccccc3nc2N2CCCC2)n1	/	17.6	-7.2%	-0.7
O=C(N[C@@H]1CCC(=O)N(CC[C@H](Sc2ccccc2)c2ccccc2)CC1)OCc1ccccc1	-1.9%	-4.6	?	-2.4
C=C(C)CSc1cc(C)c(C#N)c2nc3ccccc3n12	?	9.5	?	0.5
COc1ccc(-c2cc(=NCC(=O)O)c3ccccc3o2)cc1	127.7%	61.5*	120.1%	27.5*
COC(=O)C1=C(C)N(Cc2ccccc2)C(=NCc2cc(OC)c(OC)c(OC)c2)N[C@H]1c1cccc(F)c1	10.4µM*	1.1	10.4µM*	-3.6
COc1ccc(S(=O)(=O)NCC2CCCN(C(=O)CSC)C2)cc1 (stereo not drawn)	-1.4%	-5.1	?	-1.9
COc1ccccc1NC(=S)Nc1ccc2cn[nH]c2c1	19.9%	46.6*	45.1%	15.5*
O=C(Nc1nccs1)c1cccnc1Cl	/	3.0	2.6%	-2.1
CCOc1cc(C2/C(=C(/O)c3ccc(OC(C)C)cc3)C(=O)C(=O)N2CCCOC)ccc1O (stereo not drawn)	149.7%	87.1*	-20.1%	48.3*
O=c1oc(-c2ccc([N+](=O)[O-])cc2)nc2ccccc12	?	-10.0	?	4.1
O=C(/C=C/c1ccc(OC2CSC2)cc1)c1ccccc1	130.7%	124.9*	?	47.3*
O=NNc1nc2ccccc2n1Cc1ccccc1	?	11.2	13.1µM*	-4.1
Cc1n[nH]c(=O)nc1N/N=C/c1ccco1	?	28.3*	-15.8%	11.1
Cc1cccc(N=C2NC(=O)c3cc([N+](=O)[O-])ccc32)c1	-10.6%	3.2	?	2.5
SMILES	Pf growth 48h	Shiga toxin inh	Pf growth 96h	CHX counter
C1=CC(c2cc3ccccc3o2)OC(CCc2ccccc2)C1 (stereo not drawn)	11.0%	-1.8	?	9.1
CCC(C)C(=O)Nc1nnc(CCc2ccccc2)s1 (stereo not drawn)	37.9%	26.7	62.9%	19.2*
COc1ccc(NC(=O)N2CCC(C(=O)c3ccc4c(c3)OCCO4)CC2)cc1	?	25.0	20.4%	20.8*
CCn1nc(NS(=O)(=O)c2ccc(NC(C)=O)cc2)c2cc3cc(C)ccc3nc21	18.6%	15.9	?	5.8
C[C@H](NC(=O)[C@@H](N)Cc1ccc(O)cc1)C(=O)NCC(=O)N[C@H]1CSSC[C@@H](C(=O)O)NC(=O)[C@H](CO)NC(=O)[C@H]([C@@H](C)O)NC(=O)[C@H](Cc2ccccc2)NC(=O)[C@H]([C@@H](C)O)NC(=O)[C@H](CCCCN)NC(=O)[C@H](Cc2c[nH]c3ccccc23)NC(=O)[C@H](Cc2ccccc2)NC(=O)[C@H](Cc2ccccc2)NC(=O)[C@H](CC(N)=O)NC(=O)[C@H](CCCCN)NC1=O	/	-6.1	/	-4.5
CCOc1c(Cl)cc(CNC(C)(C)CC(C)(C)C)cc1OC	10.4µM*	-6.3	/	1.8
N#C/C(=C\c1cccs1)c1nc2ccccc2[nH]1	?	106.7*	-7.7%	31.6*
C=CCn1c(N)c(C(=O)Nc2ccc(C)cc2)sc1=S	/	14.6	6.5%	30.1*
CN(Cc1ccccc1)c1nc2c(c(=O)[nH]c(=O)n2C)n1CCCc1ccccc1	?	41.0	-30.9%	27.5*
CC(C)CC(CSc1ccc(Br)cc1)N1CCN(C)CCC1=O (stereo not drawn)	/	90.0*	/	40.3
COc1cccc(Nc2nc3ccc(OC)cc3s2)c1	472.5%	88.9*	82.1%	56.8*
Cc1cccc(NC(=O)C2CCCN2C(=O)OCc2ccccc2)c1 (stereo not drawn)	?	/	31.1%	/
CCOC(=O)c1c(NC(=O)COc2cccc3c2CCN(CC)C3=O)sc2c1CCC2	-6.6%	-0.9	?	-2.0
